Laboratory results reported in ChEMBL document CHEMBL5724796, “Tm Shift (DSF) assay results for EUbOPEN Chemogenomics Library” (2024).
Non-standard residues stand in square brackets, D forms with d. Residues, ends and D or L forms follow the SMILES beside them. *: point of attachment. Benzoyl(4-tBu) = CC(C)(C)c1ccc(C(=O)*)cc1; Lys(Et2) = CCN(CC)CCCC[C@H](N)C(=O)O

What follows are compounds tested against Bromodomain-containing protein 4 (Homo sapiens) (UniProt O60885). Conditions: Compound concentration 20.0 uM.

Structure (SMILES) | ΔTm [°C]
O=C(CCCCCCNC(=O)c1cnc(N(c2ccccc2)c2ccccc2Cl)nc1)NO | -2.47
O=C1Nc2ccccc2C2(CCN(CC(Cc3ccccc3)Nc3nc4ccc(F)cc4s3)CC2)N1 (stereo unspecified) | -4.21
C[C@@H]1CN(Cc2ncccn2)C[C@H]1c1nc2c(cnn2C2CCOCC2)c(=O)[nH]1 | -2.54
CNCCCN1c2ccccc2CCc2ccccc21 | -2.59
O=C(NCc1ccc(Cl)cc1)C1CCN(S(=O)(=O)c2cc(Cl)cc(Cl)c2)CC1 | -2.83
COCCOCCn1nc2c(c1C)-c1c(Cl)ccc3c1c(C)c(C(=O)O)n3CCCOc1cc(cc3c(F)c(Cl)ccc13)CCc1cc(nn1C)CSC2 | -3.74
O=c1[nH][nH]c(=O)c2cc(OCc3ccccc3F)ccc12 | -1.6
CCN(CC)CCCC[C@H](NC(=O)[C@H](CC(C)C)NC(=O)[C@H](C)NC(=O)[C@H](Cc1ccccc1)NC(=O)c1ccc(C(C)(C)C)cc1)C(=O)N[C@@H](CO)C(=O)OC ({Benzoyl(4-tBu)}-FAL[Lys(Et2)]S-OMe) | -1.71
Cc1cc(-c2ccccc2)cc(C(=O)NNS(=O)(=O)c2ccccc2)c1F | -6.22
COc1ccc([C@@H]2CNC(=O)C2)cc1OC1CCCC1 | -3.17
CC(C)[C@@H]1NC(=O)[C@H](Cc2ccc(O)cc2)NC(=O)[C@@H](CC(=O)O)NC(=O)S[C@@H](C(=O)O)NC(=O)[C@H]([C@H](C)O)NC(=O)[C@H](Cc2ccc(O)cc2)NC(=O)[C@H](Cc2c[nH]c3ccccc23)NC(=O)[C@H](CCCNC(=N)N)NC(=O)[C@H](Cc2c[nH]c3ccccc23)NC(=O)[C@H](C)NC(=O)[C@H](CO)NC(=O)[C@H](CCCNC(=N)N)NC(=O)[C@H]([C@H](C)O)NC(=O)[C@H](CC(N)=O)NC(=O)[C@H](Cc2ccc(O)cc2)NC1=O | -2.6
COc1cc(Nc2ncc(F)c(Nc3ccc4c(n3)N(COP(=O)(O)O)C(=O)C(C)(C)O4)n2)cc(OC)c1OC | 0.11
COC(=O)[C@H]1[C@H]2C[C@@H]3c4[nH]c5cc(OC)ccc5c4CCN3C[C@H]2C[C@@H](OC(=O)c2cc(OC)c(OC)c(OC)c2)[C@@H]1OC | -0.12
O=C(CCCCCCNC(=O)c1cnc(N(c2ccccc2)c2ccccc2)nc1)NO | -2.07
CCC[C@@H]1CNCc2c1[nH]c(=O)c(C#N)c2N1CCC2(CC1)CC2 | -1.86
Cc1ccc(F)c2cc(C(=O)N[C@@H]3CCC[C@H](N4CC[C@H](N(C)S(C)(=O)=O)C4)C3)[nH]c12 | -1.2

Structure (SMILES) | ΔTm [°C]
NC(=O)c1cc(F)cc2c1C(=O)N(C1CCN(C3CCC(F)(F)CC3)CC1)C2 | -1.47
CCCC[C@]1(CC)CS(=O)(=O)c2cc(CNC(CC(=O)O)CC(=O)O)c(OC)cc2[C@@H](c2ccccc2)N1 | 0.52
C[C@@H](Oc1ccc(S(C)(=O)=O)cc1C(=O)N1C[C@@H]2C[C@]2(c2cc(C(F)(F)F)on2)C1)C(F)(F)F | -3.24
CCN(CC)C(=O)/C(C#N)=C/c1cc(O)c(O)c([N+](=O)[O-])c1 | 0.45
Cc1cc(C)c(CNC(=O)c2cc(Cl)c3c(c2C)O[C@@](C)([C@H]2CC[C@H](N(C)C)CC2)O3)c(=O)[nH]1 | -1.88
O=C(CCCCCCC(=O)Nc1ccc([C@H]2O[C@@H](CSc3nc(-c4ccccc4)c(-c4ccccc4)o3)C[C@@H](c3ccc(CO)cc3)O2)cc1)NO | -1.65
Cc1ncc(Cl)cc1NCc1ccc(C(=O)N[C@@H](CC2CCCC2)C(=O)NC2CC2)s1 | -3.44
COc1ccc(CC[C@H]2CCC[C@@H](CCc3ccc(OC)cc3)N2C[C@@H](O)CO)cc1 | -3.11
C=C(C)[C@@H](CC=C(C)C)C[C@@]12C[C@@H](CC=C(C)C)C(C)(C)[C@@](CC=C(C)C)(C(=O)C(C(=O)c3ccc(O)c(O)c3)=C1O)C2=O | -5.01
CNC(=O)c1cc(Nc2ccnc(Nc3ccc(CCNC(=O)OC(C)(C)C)cc3)n2)n[nH]1 | -6.4
O=C(c1cc(Cc2n[nH]c(=O)c3ccccc23)ccc1F)N1CC(CNC2CC2)C1 | -1.65
CCCCOc1c(OC)cc(C(=O)NCC2(N(C)C)CCOCC2)cc1OC | 0.11
Cn1c(=O)cc(N2CCC[C@@H](N)C2)n(Cc2cc(F)ccc2C#N)c1=O | -1.94
CCOCC1(COCC)CCC(c2n[nH]cc2CN(C)CCNC)CC1 | -1.39
CCCNC(=O)[C@H]1O[C@@H]1C(=O)N[C@H](C(=O)N1CCC[C@H]1C(=O)O)[C@@H](C)CC | -1.16
